Experiments:
[1] = biological target: Fibroblast growth factor receptor 4 (Homo sapiens) (UniProt P22455); conditions: at 1 µM;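 note: reported figure is the averaged percent inhibition of FGFR4, from the GSK PKIS kinase screening panel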
[2] = biological target: Tyrosine-protein kinase Fgr (Homo sapiens) (UniProt P09769); conditions: at 0.1 µM
[3] = biological target: Tyrosine-protein kinase Fgr (Homo sapiens) (UniProt P09769); conditions: at 1 µM
[4] = biological target: Vascular endothelial growth factor receptor 1 (Homo sapiens) (UniProt P17948); conditions: at 0.1 µM
Chain of Vascular endothelial growth factor receptor 1 (Homo sapiens) (P17948 whole entry): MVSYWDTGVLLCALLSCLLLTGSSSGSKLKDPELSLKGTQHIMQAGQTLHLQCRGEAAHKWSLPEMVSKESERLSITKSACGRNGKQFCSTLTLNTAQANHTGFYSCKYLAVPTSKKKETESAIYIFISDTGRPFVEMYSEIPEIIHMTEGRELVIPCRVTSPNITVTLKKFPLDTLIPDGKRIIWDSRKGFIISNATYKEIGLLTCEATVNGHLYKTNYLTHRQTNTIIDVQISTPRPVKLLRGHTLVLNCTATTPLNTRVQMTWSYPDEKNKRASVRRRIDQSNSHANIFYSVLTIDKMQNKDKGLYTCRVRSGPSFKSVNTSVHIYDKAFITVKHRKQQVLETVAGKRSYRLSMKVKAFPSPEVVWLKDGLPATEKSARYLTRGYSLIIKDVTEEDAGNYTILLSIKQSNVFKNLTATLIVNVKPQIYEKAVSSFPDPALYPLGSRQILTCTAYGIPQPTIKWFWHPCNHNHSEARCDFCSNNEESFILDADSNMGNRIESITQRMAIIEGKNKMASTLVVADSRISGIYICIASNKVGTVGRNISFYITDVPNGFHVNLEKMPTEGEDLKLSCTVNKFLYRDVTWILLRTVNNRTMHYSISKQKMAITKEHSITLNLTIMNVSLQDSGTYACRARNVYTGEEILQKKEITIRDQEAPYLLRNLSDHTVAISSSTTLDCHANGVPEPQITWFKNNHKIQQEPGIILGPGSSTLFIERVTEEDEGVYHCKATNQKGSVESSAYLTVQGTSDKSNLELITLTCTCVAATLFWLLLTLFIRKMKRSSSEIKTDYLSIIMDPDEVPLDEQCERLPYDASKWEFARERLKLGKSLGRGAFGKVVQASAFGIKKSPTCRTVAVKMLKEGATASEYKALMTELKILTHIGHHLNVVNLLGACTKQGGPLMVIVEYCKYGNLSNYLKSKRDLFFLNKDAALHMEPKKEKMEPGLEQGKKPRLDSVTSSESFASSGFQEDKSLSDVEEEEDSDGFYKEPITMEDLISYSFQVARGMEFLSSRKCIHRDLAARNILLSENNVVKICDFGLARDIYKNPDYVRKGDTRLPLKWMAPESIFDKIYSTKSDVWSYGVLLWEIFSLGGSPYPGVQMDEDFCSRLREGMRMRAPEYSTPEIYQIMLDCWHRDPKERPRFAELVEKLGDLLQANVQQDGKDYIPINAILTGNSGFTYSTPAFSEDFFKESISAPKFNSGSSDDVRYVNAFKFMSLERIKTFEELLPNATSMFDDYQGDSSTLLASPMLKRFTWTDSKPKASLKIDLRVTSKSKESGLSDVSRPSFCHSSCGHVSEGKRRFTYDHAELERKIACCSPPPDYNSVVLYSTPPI

[5] = biological target: Vascular endothelial growth factor receptor 1 (Homo sapiens) (UniProt P17948); conditions: at 1 µM
[6] = biological target: Receptor-type tyrosine-protein kinase FLT3 (Homo sapiens) (UniProt P36888); conditions: at 0.1 µM
[7] = biological target: Receptor-type tyrosine-protein kinase FLT3 (Homo sapiens) (UniProt P36888); conditions: at 1 µM
[8] = system: T1, Receptor-type tyrosine-protein kinase FLT3 (Homo sapiens), P36888 [D835Y]; conditions: at 0.1 µM
T1 sequence (whole entry): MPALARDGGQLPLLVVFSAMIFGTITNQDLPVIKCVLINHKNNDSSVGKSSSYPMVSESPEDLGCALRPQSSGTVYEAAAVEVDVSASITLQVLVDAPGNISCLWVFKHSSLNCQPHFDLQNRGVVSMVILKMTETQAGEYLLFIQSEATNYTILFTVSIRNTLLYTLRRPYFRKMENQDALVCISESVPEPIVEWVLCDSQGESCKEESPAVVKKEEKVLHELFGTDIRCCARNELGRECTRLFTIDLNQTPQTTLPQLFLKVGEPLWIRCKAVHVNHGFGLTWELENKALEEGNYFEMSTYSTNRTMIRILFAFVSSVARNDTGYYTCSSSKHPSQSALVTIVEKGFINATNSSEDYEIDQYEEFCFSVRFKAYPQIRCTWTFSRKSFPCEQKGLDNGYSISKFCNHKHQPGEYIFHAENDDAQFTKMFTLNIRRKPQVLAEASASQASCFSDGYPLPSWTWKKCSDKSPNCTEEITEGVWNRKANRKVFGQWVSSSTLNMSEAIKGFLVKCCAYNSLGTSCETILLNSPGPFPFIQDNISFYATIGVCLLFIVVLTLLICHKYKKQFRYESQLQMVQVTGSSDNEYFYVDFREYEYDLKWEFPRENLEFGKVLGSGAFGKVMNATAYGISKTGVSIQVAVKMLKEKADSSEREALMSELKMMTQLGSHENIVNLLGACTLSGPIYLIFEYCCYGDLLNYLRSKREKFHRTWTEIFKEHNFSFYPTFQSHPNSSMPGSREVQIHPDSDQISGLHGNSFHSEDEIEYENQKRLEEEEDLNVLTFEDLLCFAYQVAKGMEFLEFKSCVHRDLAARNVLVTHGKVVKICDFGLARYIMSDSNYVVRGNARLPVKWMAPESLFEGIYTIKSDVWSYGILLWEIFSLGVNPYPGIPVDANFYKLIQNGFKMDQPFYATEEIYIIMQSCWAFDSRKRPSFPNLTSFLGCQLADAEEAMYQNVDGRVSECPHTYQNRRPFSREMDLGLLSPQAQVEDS

[9] = biological target: Non-receptor tyrosine-protein kinase TYK2 (Homo sapiens) (UniProt P29597); conditions: at 1 µM;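 note: values are mean percent inhibition of TYK2 kinase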
Chain of Non-receptor tyrosine-protein kinase TYK2 (Homo sapiens) (P29597 whole entry): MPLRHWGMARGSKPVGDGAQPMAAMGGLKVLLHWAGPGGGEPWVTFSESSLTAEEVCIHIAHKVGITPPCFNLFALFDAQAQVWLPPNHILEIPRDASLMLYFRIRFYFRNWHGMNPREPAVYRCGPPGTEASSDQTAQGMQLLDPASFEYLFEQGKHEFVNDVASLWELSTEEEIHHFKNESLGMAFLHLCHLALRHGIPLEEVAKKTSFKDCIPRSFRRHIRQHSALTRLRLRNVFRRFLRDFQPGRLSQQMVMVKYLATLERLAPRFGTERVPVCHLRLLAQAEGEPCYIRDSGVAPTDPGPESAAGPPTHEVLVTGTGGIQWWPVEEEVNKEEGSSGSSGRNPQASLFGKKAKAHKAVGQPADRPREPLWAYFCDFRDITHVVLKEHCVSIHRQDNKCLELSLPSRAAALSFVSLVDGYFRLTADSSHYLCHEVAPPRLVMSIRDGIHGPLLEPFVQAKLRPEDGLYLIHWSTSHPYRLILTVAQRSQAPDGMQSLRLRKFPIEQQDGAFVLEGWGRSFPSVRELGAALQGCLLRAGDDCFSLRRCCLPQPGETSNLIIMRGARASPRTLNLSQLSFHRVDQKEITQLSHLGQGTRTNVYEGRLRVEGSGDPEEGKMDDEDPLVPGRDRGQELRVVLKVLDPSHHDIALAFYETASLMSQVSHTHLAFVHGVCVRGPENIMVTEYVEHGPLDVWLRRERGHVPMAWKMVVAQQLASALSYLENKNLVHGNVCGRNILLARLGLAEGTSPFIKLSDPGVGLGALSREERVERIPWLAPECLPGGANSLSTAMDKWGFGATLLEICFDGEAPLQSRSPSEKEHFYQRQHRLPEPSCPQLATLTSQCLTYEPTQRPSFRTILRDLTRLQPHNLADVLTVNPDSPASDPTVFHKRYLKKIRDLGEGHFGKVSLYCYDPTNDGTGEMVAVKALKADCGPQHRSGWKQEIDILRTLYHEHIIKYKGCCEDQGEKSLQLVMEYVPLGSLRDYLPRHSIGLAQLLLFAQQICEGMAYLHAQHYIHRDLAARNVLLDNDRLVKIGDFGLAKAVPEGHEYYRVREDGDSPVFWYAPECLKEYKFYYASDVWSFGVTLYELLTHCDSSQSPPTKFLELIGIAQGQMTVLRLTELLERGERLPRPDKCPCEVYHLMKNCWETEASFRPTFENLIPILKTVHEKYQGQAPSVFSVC

[10] = biological target: T2, Tyrosine-protein kinase receptor TYRO3 (Homo sapiens) (UniProt Q06418); conditions: at 0.1 µM;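 note: reported percentages are averaged inhibition values of TYRO3 kinase activity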
T2 sequence (whole entry): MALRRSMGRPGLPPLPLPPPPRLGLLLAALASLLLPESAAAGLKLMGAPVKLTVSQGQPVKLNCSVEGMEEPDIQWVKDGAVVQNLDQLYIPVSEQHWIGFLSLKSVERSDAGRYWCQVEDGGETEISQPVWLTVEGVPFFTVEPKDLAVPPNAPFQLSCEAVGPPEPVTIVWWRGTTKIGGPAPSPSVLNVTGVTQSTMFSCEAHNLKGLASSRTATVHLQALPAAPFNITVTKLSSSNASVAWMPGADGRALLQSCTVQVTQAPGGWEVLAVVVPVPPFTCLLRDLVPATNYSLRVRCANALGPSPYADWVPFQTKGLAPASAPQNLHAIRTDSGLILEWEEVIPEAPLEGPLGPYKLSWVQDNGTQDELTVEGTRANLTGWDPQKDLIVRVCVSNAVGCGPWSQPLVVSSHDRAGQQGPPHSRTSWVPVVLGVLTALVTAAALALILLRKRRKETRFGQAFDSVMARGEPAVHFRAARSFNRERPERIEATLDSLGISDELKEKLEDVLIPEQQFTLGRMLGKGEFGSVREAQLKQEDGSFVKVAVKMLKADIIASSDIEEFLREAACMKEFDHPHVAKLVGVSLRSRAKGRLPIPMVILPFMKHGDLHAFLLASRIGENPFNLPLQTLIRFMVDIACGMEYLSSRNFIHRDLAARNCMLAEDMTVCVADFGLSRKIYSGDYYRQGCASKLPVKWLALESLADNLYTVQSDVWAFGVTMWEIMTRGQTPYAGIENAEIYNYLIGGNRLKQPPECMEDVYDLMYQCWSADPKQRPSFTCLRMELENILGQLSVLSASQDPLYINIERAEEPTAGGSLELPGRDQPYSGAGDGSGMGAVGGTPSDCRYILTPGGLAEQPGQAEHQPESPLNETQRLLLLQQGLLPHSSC

Chain of Fibroblast growth factor receptor 4 (Homo sapiens) (P22455 22-802 limits assumed): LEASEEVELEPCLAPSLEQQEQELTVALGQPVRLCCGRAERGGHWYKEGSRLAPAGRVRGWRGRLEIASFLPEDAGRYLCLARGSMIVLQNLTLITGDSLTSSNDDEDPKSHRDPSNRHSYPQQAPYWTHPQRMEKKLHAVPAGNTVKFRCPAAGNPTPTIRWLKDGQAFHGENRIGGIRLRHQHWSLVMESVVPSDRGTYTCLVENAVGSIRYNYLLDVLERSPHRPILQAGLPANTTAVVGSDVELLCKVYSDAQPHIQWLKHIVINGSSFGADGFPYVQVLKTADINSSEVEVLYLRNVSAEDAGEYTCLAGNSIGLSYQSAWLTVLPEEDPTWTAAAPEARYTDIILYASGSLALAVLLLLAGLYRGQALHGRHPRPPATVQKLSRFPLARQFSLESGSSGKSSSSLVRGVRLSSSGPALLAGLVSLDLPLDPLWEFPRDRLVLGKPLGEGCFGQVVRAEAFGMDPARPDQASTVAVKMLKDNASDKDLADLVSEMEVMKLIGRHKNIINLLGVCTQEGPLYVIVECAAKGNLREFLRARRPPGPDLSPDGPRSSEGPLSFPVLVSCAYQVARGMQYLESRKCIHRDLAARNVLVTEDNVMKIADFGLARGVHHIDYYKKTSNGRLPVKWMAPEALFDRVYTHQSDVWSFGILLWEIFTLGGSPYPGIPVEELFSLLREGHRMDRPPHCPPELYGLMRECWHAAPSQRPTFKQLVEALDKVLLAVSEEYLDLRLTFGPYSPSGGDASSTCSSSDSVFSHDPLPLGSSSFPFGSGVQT
Chain of Tyrosine-protein kinase Fgr (Homo sapiens) (P09769 2-529 limits assumed): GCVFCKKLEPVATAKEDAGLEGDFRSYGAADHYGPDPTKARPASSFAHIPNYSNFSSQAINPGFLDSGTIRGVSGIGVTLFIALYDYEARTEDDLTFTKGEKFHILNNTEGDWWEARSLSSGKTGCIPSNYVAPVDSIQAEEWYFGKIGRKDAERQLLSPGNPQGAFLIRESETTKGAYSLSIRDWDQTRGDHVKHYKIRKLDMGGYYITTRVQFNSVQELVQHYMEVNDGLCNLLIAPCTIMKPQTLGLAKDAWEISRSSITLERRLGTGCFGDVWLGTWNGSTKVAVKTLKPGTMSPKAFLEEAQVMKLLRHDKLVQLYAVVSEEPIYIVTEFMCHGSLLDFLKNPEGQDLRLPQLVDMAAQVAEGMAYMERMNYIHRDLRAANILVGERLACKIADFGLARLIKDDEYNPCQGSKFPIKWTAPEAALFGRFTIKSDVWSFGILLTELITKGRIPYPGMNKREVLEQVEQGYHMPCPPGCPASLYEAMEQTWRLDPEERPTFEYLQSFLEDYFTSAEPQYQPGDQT

| Compound | inhibition [1] [%] | inhibition [2] [%] | inhibition [3] [%] | inhibition [4] [%] | inhibition [5] [%] | inhibition [6] [%] | inhibition [7] [%] | inhibition [8] [%] | inhibition [9] [%] | inhibition [10] [%] |
| --- | --- | --- | --- | --- | --- | --- | --- | --- | --- | --- |
| COC(=O)Nc1nc2ccc(Oc3ccc(NC(=O)Nc4cccc(Cl)c4)cc3)cc2[nH]1 | -0.03 | 2.28 | 4.23 | 28.6 | 56.8 | 21.1 | 57.2 | -4.92 | -0.96 | 3.45 |
| CC(C)COC(=O)c1ccc2c(c1)/C(=C/Nc1ccc(S(N)(=O)=O)cc1)C(=O)N2 | 2.26 | 4.59 | 32 | 4.68 | 39.4 | – | 56 | 58.7 | 4.42 | 0.69 |
| COc1ccc(-c2oc3ncnc(N)c3c2-c2ccc(NC(=O)Nc3cc(C(F)(F)F)ccc3F)cc2)cc1 | 48.5 | 17 | 61 | 47.8 | 96.7 | 22.1 | – | 12.7 | 0.14 | 8.25 |
| COc1ccc(-c2cc(-c3c[nH]nc3-c3ccccn3)ccn2)cc1 | 6.88 | 5.33 | 4.21 | 3.66 | 8.02 | 3.81 | – | 1.47 | -4.16 | 2.81 |
| FC(F)(F)c1cccc(-c2nn3ncccc3c2-c2ccnc(Nc3ccc4c(c3)OCCO4)n2)c1 | 2.21 | 32.5 | 75.3 | 0.57 | 12 | 0.74 | – | -3.8 | -3.08 | 4.46 |
| CS(=O)(=O)CCNCc1ccc(-c2ccc3ncnc(Nc4ccc(OCc5ccccc5)c(C(F)(F)F)c4)c3c2)o1 | 2.14 | 1.98 | 4.93 | 1.28 | 0.39 | 3.55 | 2.04 | -8.47 | -3.76 | 5.89 |
| CN(C)CCOc1ccc(-c2nc(-c3ccncc3)c(-c3ccc4c(c3)CC/C4=N\O)[nH]2)cc1 | 0.44 | 2.2 | 5.88 | 2.37 | 2.95 | 2.67 | 2.62 | 1.65 | -5.49 | 3.44 |
| COc1cc(Nc2nccc(Nc3ccc4c(C)n[nH]c4c3)n2)cc(OC)c1OC | 2.48 | 18.2 | 57.5 | 38.3 | 88 | 57.8 | 90.3 | 52.4 | 33.3 | 5.01 |
| O=C(O[C@H]1CN[C@H](C#Cc2cc3ncnc(Nc4ccc(Cc5ccccc5)cc4)c3s2)C1)N1CCOCC1 | 0.95 | 5.25 | 20.8 | -0.12 | 2.35 | -1.61 | 0.34 | 5.18 | -3.27 | 0.99 |
| CCn1c(-c2nonc2N)nc2c(C#CC(C)(C)O)ncc(OC3CCNCC3)c21 | -1.22 | 1.43 | 4.57 | 5.67 | 16.4 | 3.32 | 3.82 | 1.56 | -1.36 | 2.05 |
| Fc1cccc(COc2ccc(Nc3ncnc4sc(-c5ccco5)cc34)cc2Cl)c1 | -0.7 | 3.8 | 8.35 | 2.39 | 2.46 | – | 4.08 | -8.41 | -1.9 | 5.86 |
| Nc1nc(-c2cccc(Cl)c2)c(-c2ccc3ncccc3n2)s1 | 2.06 | 4.53 | 4.6 | 0.88 | 3.45 | 2.09 | 2 | -4.43 | -0.72 | 3.62 |
| COc1cc2c(cc1Nc1nc(Nc3ccsc3C(N)=O)c3cc[nH]c3n1)N(C(=O)CN(C)C)CCC2(C)C | 4.78 | 1.11 | 6.75 | 1.44 | 1.83 | 4.2 | 13 | 0.35 | -1.34 | 3.88 |
| CNC(=O)c1cccc(C#Cc2cncnc2Nc2ccc(OCc3cccc(F)c3)c(Cl)c2)c1 | 1.45 | 4.48 | 6.13 | 1.95 | 1.32 | 1.74 | 3.22 | 1.13 | 0.07 | 3.38 |
| COc1ccc2[nH]c3c4[nH]c5ccc(OC)cc5c4c4c(c3c2c1)C(=O)NC4=O | 3.95 | 10.8 | 28 | 2.46 | 19.2 | 28.6 | 79.1 | 65 | -0.6 | 17.1 |
| CNC(=O)c1cncc(/C=C/c2ccccc2Cl)c1 | 1.93 | 5.13 | 9.91 | 0.53 | 2.73 | 1.25 | -0.38 | 3.03 | 2.16 | 0.43 |
| CCn1c(-c2nonc2N)nc2cnc(Oc3cccc(NC(=O)c4ccc(N(C)C)cc4)c3)cc21 | -0.05 | 0.55 | – | 2.13 | 4.41 | 0.6 | 1.09 | -1.65 | -0.04 | 0.1 |

| Compound | inhibition [1] [%] | inhibition [2] [%] | inhibition [3] [%] | inhibition [4] [%] | inhibition [5] [%] | inhibition [6] [%] | inhibition [7] [%] | inhibition [8] [%] | inhibition [9] [%] | inhibition [10] [%] |
| --- | --- | --- | --- | --- | --- | --- | --- | --- | --- | --- |
| CCc1nn2ncccc2c1-c1ccnc(NC2CC2)n1 | 1.27 | 3.49 | 3.74 | 0.02 | 2.1 | 3.16 | 3.41 | -7.04 | 2.1 | -0.14 |
| COc1cc(/C=N/Nc2ncnc3[nH]ncc23)ccc1O | 2.77 | 12.4 | 52.6 | 2.92 | 10.6 | 3.29 | 17.4 | 3.54 | 4.1 | 4.61 |
| COc1ccc(-c2cc3c(N)ncnc3o2)cc1 | -1.73 | 1.49 | 7.14 | -0.2 | 0.12 | -0.73 | -0.84 | -4.44 | 3.74 | -0.51 |
| CC(=O)Nc1cccc(C#Cc2cncnc2Nc2ccc(OCc3cccc(F)c3)c(Cl)c2)c1 | 1.74 | 2.84 | 9.6 | 2.19 | 3.25 | 2.59 | 2.38 | -3.37 | 0.26 | 3.62 |
| COc1cc(N2CCN(C(C)C)CC2)ccc1Nc1nc(Nc2ccc(F)cc2C(N)=O)c2cc[nH]c2n1 | 7.42 | 0.9 | 5.03 | -0.84 | 0.61 | 2.47 | 8.56 | 2.42 | -2.61 | 0.64 |
| CCOc1ccc2c(-c3ccnc(Nc4cccc(C(F)(F)F)c4)n3)cnn2n1 | -0.95 | 2.53 | 5.2 | -0.98 | 1.9 | -0.37 | 5.14 | – | 0 | 0.79 |
| Nc1ncc(-c2cccc(S(N)(=O)=O)c2)c2scc(-c3ccc(F)c(Cl)c3)c12 | 5.88 | 10.9 | 45.8 | 4.56 | 14.9 | 1.34 | 5.98 | -3.2 | -2.5 | 4.05 |
| COc1ccc(CNC(=O)c2ccc(-c3cc(-c4nnc(C)o4)ccc3C)cc2)cc1 | 3.73 | 8.93 | 6.92 | -0.52 | -0.47 | 0.57 | -0.2 | -2.79 | 1.88 | 1.4 |
| c1ccc(COc2ccc(Nc3ncnc4ccc(-c5ccco5)cc34)cc2)cc1 | 0.84 | 3.1 | 7.56 | -2.31 | -0.13 | 0.33 | 3.12 | -0.59 | -2.46 | 0.34 |
| c1ccc(-c2nc3n(c2-c2ccc4c(c2)OCO4)CCC3)nc1 | 1.32 | -0.63 | 0.17 | 1.18 | 0.86 | 1.13 | 0.36 | -1.36 | -1.07 | 0.75 |
| N#Cc1c(NC(=O)c2ccc(F)cc2)sc2c1CCCC2 | 1.31 | 2.11 | 1.83 | 0.3 | 1.63 | -2.18 | 0.66 | -4.75 | -1.49 | 0.28 |
| c1cc(-c2cnn3nc(N4CCOCC4)ccc23)nc(NC2CC2)n1 | 1.73 | 3.22 | 8.79 | 3.82 | 8.82 | 4.34 | 17.2 | 7.24 | -4.59 | -0.77 |
| COC(=O)Nc1nc2ccc(S(=O)(=O)c3ccc(NC(=O)Nc4cc(C(F)(F)F)ccc4F)cc3)cc2[nH]1 | 0.83 | 0.25 | 6.79 | 0.68 | -0.67 | -0.31 | 3.96 | -2.76 | 0.09 | 0.25 |
| CCCN(CCS(C)(=O)=O)Cc1ccc(-c2ccc3ncnc(Nc4ccc(OCc5cccc(F)c5)c(Cl)c4)c3c2)o1 | 3.7 | 3.69 | 7.51 | -1 | 1.07 | 0.88 | 1.93 | 1.48 | -0.78 | 2.08 |
| CCN1CCC(CC(=O)Nc2n[nH]c3nnc(-c4cccc(F)c4F)cc23)CC1 | -2.43 | 2.47 | 1.19 | 0.64 | -0.57 | 3.74 | 1.44 | – | 2.26 | 1.36 |
| Cc1cccc2c1NC(=O)/C2=N\Nc1ccc(S(N)(=O)=O)cc1 | 1.63 | 0.52 | 4.37 | -0.48 | -0.65 | 2.88 | 8.43 | 3.4 | -0.5 | 3.05 |
| NC(=O)c1sc(-n2cnc3ccc(C(F)(F)F)cc32)cc1OCc1ccccc1Br | 2.14 | 3.5 | 1.54 | 1.4 | 4.1 | 1.91 | 1.02 | -2.48 | -3.62 | 3.13 |
